Screens as filed in PubChem.
Hits are enriched below; roughly 21% of the tested compounds scored in any of these assays.
Shiga inhibitor – A qHTS for Small Molecule Inhibitors of Shiga Toxin. inhibition, % at 38.7 µM. AID 2315, 2010. Vero cells, Shiga toxin protein synthesis inhibition reporter. actives 9.2% (n = 290,000); in the data active = inhibition mostly above about 28%, no sharp cut-off; inactive = mostly below about 43%; also: 0% is about no effect
Giardia FBPA inh – qHTS Assay for Inhibitors of Fructose-1,6-bisphosphate Aldolase from Giardia Lamblia | A8B2U2 | purified Giardia FBPA | AID 2451, 2010 | Potency, µM (series often up to 59.6 µM), for inactives: at the highest dose activity, negative = inhibition, usual class: inhibitors | actives 0.71% (n = 290,000); also: potency is read from the fitted curve at half-maximal effect; % is scaled to controls: 0 for no effect and ±100 for the full control effect; nearly all actives have a fitted effect of over 55% in size
Target sequence (A8B2U2 whole entry, looked up): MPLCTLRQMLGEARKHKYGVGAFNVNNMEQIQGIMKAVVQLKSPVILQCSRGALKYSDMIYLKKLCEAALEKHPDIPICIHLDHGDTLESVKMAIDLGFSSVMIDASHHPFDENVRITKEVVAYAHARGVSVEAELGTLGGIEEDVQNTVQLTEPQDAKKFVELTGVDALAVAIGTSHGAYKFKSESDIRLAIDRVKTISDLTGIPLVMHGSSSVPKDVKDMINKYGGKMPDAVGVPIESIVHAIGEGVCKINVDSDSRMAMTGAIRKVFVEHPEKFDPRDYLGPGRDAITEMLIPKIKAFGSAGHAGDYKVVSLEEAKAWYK
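40 nM FBPA preincubated 10 min at RT with compound (up to 57.5 uM final), then substrate plus GAPDH/TPI/NAD/arsenate coupling and diaphorase/resazurin added. Fluorescence read after 20 min at RT, 525/598 nm.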
Pf growth 48h – Primary qHTS for delayed death inhibitors of the malarial parasite plastid, 48 hour incubation. actives 5.9% (n = 310,000). Potency, µM (titrated, usually from 28.7 µM), for the others: at the highest dose activity change, negative = inhibition, hits mostly inhibitors. P. falciparum luciferase growth in erythrocytes, 48 h; also: potency is read from the fitted curve at half-maximal effect; % is scaled to controls: 0 for no effect and ±100 for the full control effect
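Growth was read as firefly luciferase luminescence after a 48 h, 37 C, 5% CO2 exposure of compounds to reporter-bearing P. falciparum cultures (0.1% parasitemia, 2% hematocrit final) in Albumax-supplemented RPMI 1640.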
NS1 inh – qHTS Assay for Inhibitors of Influenza NS1 Protein Function. Potency, µM (doses to about 46.1 µM), inactives show at the highest dose activity, positive = more growth. actives 0.4% (n = 270,000). AID 2326, 2010; calls by dose curve; also: potency is read from the fitted curve at half-maximal effect; actives are rising curves; nearly all actives have a fitted effect of over 50% in size
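A cell-based growth assay was used: compounds that relieve NS1-induced slow growth of budding yeast raise OD600. Assay medium was yeast nitrogen base with ammonium sulphate and -URA supplement, pH 6.0, with 2% galactose.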
Pf growth 96h – Primary qHTS for delayed death inhibitors of the malarial parasite plastid, 96 hour incubation; P. falciparum luciferase reporter growth, 96 h; Potency, µM (top dose mostly 28.7 µM), without a hit: at the top dose activity change, negative = inhibition, usual class: inhibitors; actives 6.9% (n = 320,000); also: potency is read from the fitted curve at half-maximal effect; % is scaled to controls: 0 for no effect and ±100 for the full control effect
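Parasite growth measured via integrated firefly luciferase reporter in P. falciparum. Infected erythrocytes at 2% hematocrit, 0.05% parasitemia final were treated 96 hours at 37 C under 5% CO2, and luminescence was read.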
Cycloheximide cs – Cycloheximide Counterscreen for Small Molecule Inhibitors of Shiga Toxin. cell reporter, cycloheximide protein synthesis inhibition counterscreen. max response, %. actives 12% (n = 300,000); in the data active = max response mostly above about 13%, no sharp cut-off; inactive = mostly below about 14%; also: read at 38.3 µM for the half of the compounds with a filed dose; 0% is about no effect
Active calls of the source: *; u = inconclusive; x = no result shown. Unless noted, calls follow the shape of the dose curve; as a rule, active = well fitted curve in the direction sought with a large enough effect; inconclusive = small, poorly fitted or top-dose-only effect, or another doubt; inactive = no such curve, though single readings can be large; an effect the other way counts as inactive or inconclusive.

SMILES	Shiga inhibitor	Giardia FBPA inh	Pf growth 48h	NS1 inh	Pf growth 96h	Cycloheximide cs
COc1ccc(-c2cc(CS(=O)(=O)c3ccccc3)on2)cc1	67.7*	-5.9%	85.8%	-7.2%	108.5%	41.1*
COC(=O)c1ccccc1NC(=O)CCCn1nc([N+](=O)[O-])cc1C	1.0	3.1%	0.0%	x	7.4%	-2.2
CC(=O)c1cccc(NC(=O)NCCc2ccc(Cl)cc2)c1	38.0*	2.7%	-4.8%	0.0%	-14.5%	21.2
c1csc(C2Nc3ccccc3-c3nc4ccccc4n32)c1 (configuration not stated)	123.6*	-3.0%	u	-48.5%	u	51.8*
CCN(CC)c1nc(N)c2c(N)nc3c(c2c1C#N)CC(c1ccccc1)O3 (configuration not stated)	-5.7	-22.7%	2.33µM*	-12.7%	x	-2.5
c1ccc(C2(c3ccccc3)CC2C2=NCCN2)cc1 (configuration not stated)	x	x	u	x	13.5µM*	x
CCN(CC(=O)O)C(=O)c1cccnc1	x	x	x	-0.3%	x	x
N[C@@H](C(=O)O)c1cc(O)ccc1Cl	x	0.0%	x	x	x	x
COc1cc(/C=C(\C#N)C(=O)Nc2ccc3c(c2)OCCO3)ccc1O	51.1*	-11.7%	58.9%	-49.0%	2.2%	33.0*
Cc1cc(C(=O)N[C@@H](c2ccccc2)[C@]2(C)C[C@H]2[C@@H](C)C(=O)Nc2ccc3ccccc3c2)n(C)n1	x	-9.9%	x	x	x	x
COC(=O)c1cc(OC)c(OC)cc1NC(=O)c1ccc(Br)o1	x	x	x	16.4%	x	x
Cc1cccc(-c2nnc(SCC(=O)NC3CCCC3)o2)c1	25.9	6.2%	58.0%	-1.0%	-1.0%	-3.3
Cc1cccn2c(=O)c3cc(C#N)c(=NC(=O)c4cccs4)n(CCCOC(C)C)c3nc12	-6.7	1.9%	1.65µM*	5.5%	1.85µM*	1.5
Cc1cccc(Nc2nc(N)nc(CN3CCN(C)CC3)n2)c1	-11.7	1.2%	16.0%	-5.1%	x	-5.8
CC(=O)C(C(C)=O)C(c1ccccc1)c1nc2ccccc2[nH]c1=O (configuration not stated)	5.3	10.5%	10.2%	-0.3%	18.7%	8.1
CC1CCN(C(=O)c2cc(-c3ccc4c(c3)OCO4)on2)CC1	41.4*	-12.3%	183.0%	-18.3%	9.2%	27.5*
Cc1cccn2c(=O)c3cc(C(=O)NCCc4ccccc4)c(=N)n(Cc4ccco4)c3nc12	-13.7	-2.8%	1.47µM*	17.6%	u	-4.0
COc1ccc(NC(=O)c2ccc(-n3cncn3)c([N+](=O)[O-])c2)cc1	24.5	-19.6%	u	4.5%	u	-3.3
Cc1ccc(S(=O)(=O)O[C@H]2CC(C(C)(C)C)CC[C@@H]2c2ccccc2)cc1 (some centres not stated)	x	x	x	-2.6%	x	x
COc1ccc2c(c1)[C@H]1[C@H](CO2)[C@H](c2ccccc2)[C@]2(C)C(=O)N[C@@H](C)C(=O)N12	x	x	-4.7%	x	u	x
O=C(Nc1nc2ccccc2[nH]1)NC1CCCCC1	81.2*	4.0%	184.1%	2.2%	80.8%	45.7*
CC(C)(C)c1ccc(C(=O)Nc2ccccc2C(=O)NCCN2CCOCC2)cc1	35.5	0.2%	12.2%	-15.8%	-13.8%	13.1*
CCC(c1nnnn1CS(=O)(=O)c1ccc(C)cc1)N1CCN(c2nc3ccccc3s2)CC1 (configuration not stated)	24.2	-4.3%	8.28µM*	2.2%	9.2%	16.3
CCC1=C(OC(=O)N(CC)CC)N2C(=O)OC(=NCC(=O)OC)[C@]2(Cc2ccccc2)[C@H]2C1=CC[C@H]1C(=O)N(CC(=O)OC)C(=O)[C@H]12	-9.2	-5.0%	11.7µM*	-4.3%	u	-4.6
O=C(O)CN1C(=O)/C(=C\c2cc(Br)ccc2OCc2ccccc2Cl)SC1=S	77.3*	2.3%	8.1%	12.1%	37.7%	41.8*
SMILES	Shiga inhibitor	Giardia FBPA inh	Pf growth 48h	NS1 inh	Pf growth 96h	Cycloheximide cs
O=C(/C=C/c1ccccc1)NCc1ccc2c(c1)OCO2	34.3	3.9%	8.9%	-0.2%	2.9%	22.1*
N#Cc1ccc(C(=O)NCC2CCCCC2)cc1	50.6*	-1.1%	43.3%	-6.7%	4.0%	11.4*
NC(N)=N[C@H](CC(=O)O)c1ccccc1	x	x	x	-2.8%	x	x
CC(C)(C)CC(C)(C)NCC(O)COc1c(F)cc(Br)cc1F (configuration not stated)	-9.5	3.4%	x	-7.6%	0.586µM*	-4.7
CCOC(=O)N/N=C\c1ccc(C)s1	67.9*	0.8%	59.8%	7.5%	-6.5%	28.6*
COCc1ccc(C(=O)N(C)CC2CCCN(CCc3ccc(OC)cc3)C2)o1 (configuration not stated)	77.2*	11.0%	5.1%	-7.0%	u	34.2*
Cc1cccc(NCCC(=O)c2ccc([N+](=O)[O-])cc2)c1C	11.4	-6.2%	6.0%	-1.6%	38.0%	2.5
Cc1ccccc1NC(=O)CSc1nnc(-c2ccco2)c(-c2ccco2)n1	22.3	1.77µM*	u	u	0.0%	0.9
O=c1c(-c2ccccc2)nc2cnc(N3CCNCC3)nc2n1Cc1cccs1	x	-0.5%	x	x	x	x
CCOC(=O)c1sc(-c2ccc(F)cc2)cc1NC(=O)Nc1ccccc1OC	-10.4	-1.8%	u	2.2%	8.28µM*	-4.1
O=C(C[N+]1(CC#Cc2ccccc2)CCCCC1)c1ccc(Cl)cc1	-2.4	2.8%	u	x	-21.7%	-0.4
O=C(CSc1ccsc1[N+](=O)[O-])Nc1cccc(F)c1	29.9	-9.5%	18.3%	x	17.4%	21.4*
O=C(COC(=O)C1CC(=O)N(Cc2ccccc2)C1)c1ccc(Br)cc1 (configuration not stated)	-7.4	4.1%	-10.3%	-18.4%	16.3%	-1.5
CCCC(C(=O)NC1CCCC1)N(C(=O)Cn1nnc(-c2ccc(C)o2)n1)c1ccccc1OC (configuration not stated)	-9.5	-1.7%	10.4µM*	4.0%	x	-1.6
OC1(c2ccc(OC(F)F)cc2)CSC(=Nc2cccnc2)N1Cc1ccco1 (configuration not stated)	-3.8	-0.1%	u	x	u	6.1
Cc1ccc(S(=O)(=O)NC(=O)COc2cc(C)ccc2C(C)C)cc1	0.4	24.3%	0.1%	-25.2%	176.9%	2.4
c1ccc2c(c1)OC[C@@H](C1=NCCN1)O2	x	0.2%	x	x	x	x
Cc1cc(C)n2ncc(C(=O)NCc3cccnc3)c2n1	10.6	-0.3%	10.9%	-2.6%	2.33µM*	10.9
CCNc1nc2c(c(=O)n(C)c(=O)n2C)n1CCCc1ccccc1	-6.1	6.2%	6.5%	2.6%	-6.9%	-1.0
CC1(C)Cc2ccccc2/C(=C/C(=O)N2CCCCCC2)N1	1.3	-3.8%	u	7.0%	x	-4.9
